Several values for one entry are separate records, joined by “and”; a condition that tells them apart may be missing. Equal values may be shown once. Results filed as inconclusive are left out. Where a call stands in place of a potency, no number is given. Activity calls are given as the source filed them. Calls follow the shape of the dose curve; as a rule, active = well fitted inhibition curve with a large enough effect; inconclusive = small, poorly fitted or top-dose-only effect; inactive = no such curve, though single readings can be large or run the other way.
Potency is read from the fitted curve at half-maximal effect.

The experiment is described as follows: Primary qHTS for inhibitors of nuclear receptor binding SET domain protein 2 (NSD2) in an RCH-ACV wild type WT cells (2C) (AID 1645877). Also: nearly all actives have a fitted effect of over 70% in size. The following applies: RCH-ACV (leukaemia line) NSD2 WT (2C) viability, CellTiter-Glo, 72 h; series mostly up to 44.9 µM. From the text: Assay Provider: Jonathan D. Licht, MD
University of Florida College of Medicine, Gainesville, FL
Mutations in epigenetic regulators are common in relapsed pediatric acute lymphoblastic leukemia (ALL). Here, we uncovered the mechanism underlying the relapse of ALL driven by an activating mutation of the NSD2 histone methyltransferase (p.E1099K). […] Correction of this mutation restored glucocorticoid sensitivity. The transcriptional response to glucocorticoids was blocked in NSD2 mutant cells due to depressed glucocorticoid receptor (GR) levels and the failure of glucocorticoids to autoactivate GR expression. […] Pre-treatment of NSD2 p.E1099K cell lines and PDX samples with PRC2 inhibitors reversed glucocorticoid resistance in vitro and in vivo.
High-throughput drug screening of isogenic RCH-ACV cell lines was performed at the National Center for Advancing Translational Science (NCATS), National Institutes of Health as previously described (1). Briefly, isogenic RCH-ACV NSD2 p.E1099K mutant (9B) and WT cells (2C) were plated at 500 cells/well in a 1536-well plate with a 72-hour incubation with compounds prior to addition of CellTiter-Glo to assess cell viability. NCATS libraries screened include: NPC, MIPE 5.0, Kinase and NPACT. To determine compound activity in the qHTS assay, the concentration-response data for each sample was plotted and modeled by a four-parameter logistic fit yielding IC50 and efficacy (maximal response) values. The area under the curve (AUC) of the dose-response curve ensures both efficacy (magnitude of cell killing) and potency (concentration that elicits cell killing) are accounted for in the analysis of activity.
1. Tobie D Lee, Olivia W Lee, Kyle R Brimacombe, Lu Chen, Rajarshi Guha, Sabrina Lusvarghi, Bethilehem G Tebase, Carleen Klumpp-Thomas, Robert W Robey, Suresh V Ambudkar, Min Shen, Michael M Gottesman, Matthew D Hall. A High-Throughput Screen of a Library of Therapeutics Identifies Cytotoxic Substrates of P-glycoprotein. Mol Pharmacol. 2019, Nov;96(5):629-640.
(In qHTS, concentration-response curves come from the screen itself.)
As for `CC(=O)OC(C)C[N+](C)(C)C` (stereo not given), the Potency entry is “inactive”.

For the molecule `CCN(CC)CCNC(=O)c1ccc(NC(C)=O)cc1`, the Potency result was “inactive”.

With `CC(C)(Oc1ccc(CCNC(=O)c2ccc(Cl)cc2)cc1)C(=O)O`, the Potency entry was “inactive”.

As to `CCCN(CCC)CCc1cccc2c1CC(=O)N2`, the Potency result was “inactive”.

As for `CC(C(=O)O)c1ccc(CC2CCCC2=O)cc1` (stereo not given), the Potency result was “inactive”.

As for `CN(C)C(=O)Oc1cccc([N+](C)(C)C)c1`, the Potency result is “inactive”.

`CC[N+](C)(C)c1cccc(O)c1`: the Potency entry was “inactive”.

`CCCCCN(CCCCC)C(=O)C(CCC(=O)O)NC(=O)c1ccc(Cl)c(Cl)c1` (stereo not given): the Potency result was “inactive”.

On to `O=C(O)CCCCCCCC(=O)O`, for which the Potency entry is “inactive”.

As for `CN(C)C/C=C(/c1ccc(Br)cc1)c1cccnc1`, the Potency result is “inactive”.

As for `NS(=O)(=O)c1cc2c(cc1Cl)NC(C1CC3C=CC1C3)NS2(=O)=O` (stereo not given), the Potency result is “inactive”.

As for `CCCC(C(=O)OCCN(CC)CC)(c1ccccc1)c1ccccc1`, the Potency is 11.9 µM (active).

As to `c1ccc2c(c1)CCCC2C1=NCCN1` (stereo not given), the Potency result was “inactive”.

In the case of `CN(C)CCOC(=O)COc1ccc(Cl)cc1`, the Potency result is “inactive”.

For `CCCN(CCC)C(=O)C(CCC(=O)O)NC(=O)c1ccccc1` (stereo not given), the Potency result was “inactive”.

Turning to `CC(=O)OCC1=C(C(=O)O)N2C(=O)[C@@H](NC(=O)Cc3cccs3)[C@H]2SC1`, the Potency result is “inactive”.

As for `CC(C)[N+](C)(CCOC(=O)C1c2ccccc2Oc2ccccc21)C(C)C`, the Potency entry is “inactive”.

With `CC(=O)Nc1nnc(S(N)(=O)=O)s1`, the Potency result was “inactive”.

In the case of `C[C@H](CS)C(=O)N1CCC[C@H]1C(=O)O`, the Potency entry is “inactive”.

For the molecule `Nc1c2c(nc3ccccc13)CCCC2O` (stereo not given), the Potency entry is “inactive”.

For `CC(=O)[C@]1(O)Cc2c(O)c3c(c(O)c2[C@@H](O[C@H]2C[C@H](N)[C@H](O)[C@H](C)O2)C1)C(=O)c1ccccc1C3=O`, the Potency is 0.9 nM (active) and 37.2 nM (active).

For `CCN(CC)CCNC(=O)c1cc(S(C)(=O)=O)ccc1OC`, the Potency entry was “inactive”.

Regarding `CC(C)NCC(O)c1cc(O)cc(O)c1` (stereo not given), the Potency entry is “inactive”.

In the case of `O=C(O)CP(=O)(O)O`, the Potency entry is “inactive”.

For `COCCOC(=O)C1=C(C)NC(C)=C(C(=O)OC(C)C)C1c1cccc([N+](=O)[O-])c1` (stereo not given), the Potency result is “inactive”.

In the case of `N[C@@H](COP(=O)(O)O)C(=O)O`, the Potency result was “inactive”.

On to `Nc1nc(N)c2nc(-c3ccccc3)c(N)nc2n1`, for which the Potency was 9.44 µM (active).

For `CCN(CC)CC(=O)Nc1c(C)cccc1C`, the Potency entry is “inactive”.

Regarding `CN=C(NC#N)NCCSCc1nc[nH]c1C`, the Potency entry was “inactive”.

As for `NC(Cc1ccc(Cl)cc1)C(=O)O` (stereo not given), the activity change, negative = cell killing is 2.13% [at 0.588 µM] (inactive).

As for `C[C@@H](O)[C@H]1C(=O)N2C(C(=O)O)=C(SCCN=CN)C[C@H]12`, the Potency result is “inactive”.

Regarding `O=C(O)CN(CCOCCOCCN(CC(=O)O)CC(=O)O)CC(=O)O`, the activity change, negative = cell killing is -1.31% [at 0.588 µM] (inactive).

On to `FC(F)(F)c1ccccc1-n1ccnc1`, for which the Potency result is “inactive”.

Take `C[C@]12CC[C@@H]3c4ccc(O)cc4C[C@@H](CCCCCCCCCS(=O)CCCC(F)(F)C(F)(F)F)[C@H]3[C@@H]1CC[C@@H]2O` (stereo not given in full): the Potency entry is “inactive”.

For the molecule `CC(N=C(NC#N)Nc1ccncc1)C(C)(C)C` (stereo not given), the Potency entry was “inactive”.

Consider `CCCNC(C)C(=O)Nc1ccccc1C` (stereo not given), for which the Potency result was “inactive”.

In the case of `Cc1cc(C)c(/C=C2\C(=O)Nc3ccccc32)[nH]1`, the Potency result was “inactive”.

For the molecule `CCN(Cc1ccncc1)C(=O)C(CO)c1ccccc1` (stereo not given), the Potency entry was “inactive”.

Regarding `CCOC(=O)c1cnc2c(cnn2CC)c1NN=C(C)C`, the Potency result is “inactive”.

Turning to `C[N+](C)(C)CCCCCCCCCC[N+](C)(C)C`, the Potency entry was “inactive”.

The values above are taken from PubChem BioAssay (NCATS).
